Measurements reported in PubChem BioAssay (NCATS).
Several values for one entry are separate records, joined by “and”; a condition that tells them apart may be missing. Equal entries are not always repeated. Inconclusive results are not listed. Entries that show only a call come without a potency. More than one record can exist for a structure, and the calls need not agree. Activity calls are given as the source filed them. The call rests on the fitted dose curve; in most records, active means well fitted curve in the direction sought with a large enough effect; inconclusive means small, poorly fitted or top-dose-only effect, or another doubt; inactive means no such curve, though single readings can be large; an effect the other way counts as inactive or inconclusive.

Assays:
[1] = Viability counterscreen for antagonist of constitutive androstane receptor (CAR) against the NCATS DSHEA and TCM libraries (AID 1794837);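 further: compound exposure lasted 24 h before viability reading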
Method in brief: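 Cells: HepG2 line carrying CYP2B6 reporter and hCAR, seeded and attached 5 h. Then pin-transferred test substances plus agonist CITCO at 48 uM final; 24 h incubation; fluorogenic viability reagent, 1 h.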

[2] = Viability counterscreen for agonist of constitutive androstane receptor (CAR) against the NCATS DSHEA and TCM libraries (AID 1794838);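 further: HepG2 cells with CYP2B6 reporter and hCAR plus 0.75 µM PK11195 antagonist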
Method in brief: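 Cell health was measured as CellTiter-Fluor signal in HepG2-CYP2B6-hCAR cells treated for 24 h with substances alongside the hCAR antagonist PK11195 (0.75 uM final).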

[3] = target: Nuclear receptor subfamily 1 group I member 3 (Homo sapiens) (UniProt Q14994); experiment: Primary qHTS for agonist of constitutive androstane receptor (CAR) against the NCATS DSHEA and TCM libraries (AID 1794839);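 further: HepG2 cells expressing human CAR with a CYP2B6 reporter plus PK11195 antagonist; luciferase reporter luminescence read with ONE-Glo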
Method in brief: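 qHTS, agonist mode: HepG2-CYP2B6-hCAR, 2,500 cells/well, 5 h attach; cpds + PK11195 0.75 µM final; 24 h, 37 °C, 5% CO2. Readouts: CellTiter-Fluor (405/540 nm), then ONE-Glo luminescence.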

[4] = HepG2 viability counterscreen (readout 2: ATP content) against the NCATS DSHEA and TCM libraries (AID 1794840)
Method in brief: (§1)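 Same wells read twice: first fluorescence from cleaved GF-AFC substrate (25 uM final, 30 min, 37C) for live-cell protease, then CellTiter-Glo luminescence after 30 min at room temperature for ATP. HepG2 cells were exposed ~24 h to substances.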

[5] = HepG2 viability counterscreen (readout 1: protease activity) against the NCATS DSHEA and TCM libraries (AID 1794841);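 further: cells exposed to compounds for about 24 h before the protease read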
Method in brief: as §1

[6] = target: Metallo-beta-lactamase type 2 (Klebsiella pneumoniae) (UniProt C7C422); experiment: qHTS to identify inhibitors of the New Delhi Metallo-beta-lactamase (NDM): assay validation screen against the NCATS LOPAC Collection (AID 1794843); further: series mostly up to about 38 µM
Method in brief: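 Absorbance at 485 nm from nitrocefin turnover (50 uM solution added), read at plateau, gives the read-out. Compounds in DMSO were incubated first with 2 nM final NDM-1 in pH 7.0 HEPES buffer containing 1 uM ZnSO4 and 0.01% Tween20.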

[7] = target: Glutathione peroxidase 1 (Homo sapiens) (UniProt P07203); experiment: Primary qHTS Assay for Inhibitors of Recombinant Selenoprotein Glutathione Peroxidase 1 (GPX1) (AID 1845191); further: nearly all actives have a fitted effect of over 65% in size
Method in brief: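 Recombinant GPX1 (10 nM final) was preincubated with compound for 30 min at room temperature, then reacted with 1 mM GSH, 0.5 mM CHP, 0.5 mM NADPH and 100 nM glutathione reductase; NADPH fluorescence (340/450 nm) was read at 0 and 15 min.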

[8] = target: Phospholipid hydroperoxide glutathione peroxidase GPX4 (Homo sapiens) (UniProt P36969); experiment: Primary qHTS Assay for Inhibitors of Recombinant Selenoprotein Glutathione Peroxidase 4 (GPX4) (AID 1845192); further: nearly all actives have a fitted effect of over 65% in size; further: potency means the concentration at half of the fitted maximal effect; on activity change, negative = inhibition: series mostly up to about 50 µM
Method in brief: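 GR-coupled readout: 100 nM GR, 1 mM GSH, 0.5 mM NADPH; NADPH fluorescence (ex 340/em 450 nm) read at t=0 and after 15 min RT. GPX4 200 nM, preincubated 30 min with compound; substrate 0.5 mM CHP.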

[9] = target: Luciferin 4-monooxygenase (Photinus pyralis) (UniProt P08659); experiment: Primary firefly luciferase (FLuc) qHTS assay for identification of artifact compounds. (AID 1845220); further: nearly all actives have a fitted effect of over 60% in size; on activity change, negative = inhibition: series mostly up to about 54 µM
Method in brief: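 Reaction readout was CCD-imaged luminescence, taken 5 min after adding 10 nM purified firefly enzyme to compound-treated wells holding 10 uM luciferin and ATP in pH 7.6 buffer.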

[10] = Primary fluorescence-based thiol-reactive (MSTI) qHTS assay for identification of artifact compounds. (AID 1845221); further: nearly all actives have a fitted effect of over 65% in size; further: potency means the concentration at half of the fitted maximal effect;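 on activity change, negative = thiol reactive: series mostly up to about 54 µM; thiol-reactive compounds lower the probe fluorescence signal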
Method in brief: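 A multi-concentration qHTS design tested compounds against 4 uM MSTI, pH 7.4 phosphate-buffered saline. Plates were protected from light for 1 h at room temperature before imaging fluorescence.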

Metallo-beta-lactamase type 2 (Klebsiella pneumoniae), sequence (C7C422 whole entry, looked up): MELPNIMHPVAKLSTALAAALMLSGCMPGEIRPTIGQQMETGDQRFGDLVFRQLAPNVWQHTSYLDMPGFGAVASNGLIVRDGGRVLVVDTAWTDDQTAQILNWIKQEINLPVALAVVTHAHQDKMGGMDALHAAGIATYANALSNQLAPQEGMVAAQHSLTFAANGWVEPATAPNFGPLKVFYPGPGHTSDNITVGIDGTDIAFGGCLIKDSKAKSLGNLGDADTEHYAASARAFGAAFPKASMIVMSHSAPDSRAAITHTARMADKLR
Phospholipid hydroperoxide glutathione peroxidase GPX4 (Homo sapiens), sequence (P36969 whole entry, looked up): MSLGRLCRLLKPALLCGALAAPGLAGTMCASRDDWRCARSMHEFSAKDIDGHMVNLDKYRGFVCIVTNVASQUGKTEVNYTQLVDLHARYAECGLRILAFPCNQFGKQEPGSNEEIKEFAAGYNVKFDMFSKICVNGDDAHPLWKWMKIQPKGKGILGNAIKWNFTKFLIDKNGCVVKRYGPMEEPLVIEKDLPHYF
Glutathione peroxidase 1 (Homo sapiens), sequence (P07203 whole entry, looked up): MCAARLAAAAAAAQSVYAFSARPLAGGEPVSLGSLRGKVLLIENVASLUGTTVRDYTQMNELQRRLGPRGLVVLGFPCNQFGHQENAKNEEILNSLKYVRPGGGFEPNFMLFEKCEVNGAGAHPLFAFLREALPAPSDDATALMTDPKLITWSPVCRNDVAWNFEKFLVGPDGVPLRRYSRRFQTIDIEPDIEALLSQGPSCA
Nuclear receptor subfamily 1 group I member 3 (Homo sapiens), sequence (Q14994 whole entry, looked up): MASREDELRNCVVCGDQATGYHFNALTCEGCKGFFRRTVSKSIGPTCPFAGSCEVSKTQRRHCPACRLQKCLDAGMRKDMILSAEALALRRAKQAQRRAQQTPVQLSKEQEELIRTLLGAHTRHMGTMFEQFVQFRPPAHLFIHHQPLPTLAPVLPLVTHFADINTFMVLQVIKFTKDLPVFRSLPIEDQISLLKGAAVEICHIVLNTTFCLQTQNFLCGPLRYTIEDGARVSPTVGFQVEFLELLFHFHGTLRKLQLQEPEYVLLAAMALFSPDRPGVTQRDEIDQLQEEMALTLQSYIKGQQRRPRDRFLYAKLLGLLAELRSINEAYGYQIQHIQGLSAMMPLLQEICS

NC(=O)c1cnccn1
outcome [1]: inactive | outcome [2]: inactive | outcome [3]: inactive | outcome [4]: inactive | outcome [5]: inactive

Cc1ccc(N(CC2=NCCN2)c2cccc(O)c2)cc1
outcome [6]: inactive | Potency [7]: inactive | Potency [8]: inactive

N=c1nc(N2CCCCC2)cc(N)n1O
outcome [6]: inactive | Potency [7]: inactive | Potency [8]: inactive

Cc1oncc1C(=O)Nc1ccc(C(F)(F)F)cc1
outcome [6]: inactive | Potency [7]: inactive | Potency [8]: inactive

NCCc1ccc(O)c(O)c1
outcome [6]: inactive | Potency [7]: inactive | Potency [8]: inactive

CCCCCCCc1ccc(CCc2cccc(O)c2C(=O)O)cc1
Potency [7]: inactive | Potency [8]: 20.2 µM (active)

CNC[C@H](O)c1cccc(O)c1
outcome [6]: inactive | Potency [7]: inactive | Potency [8]: inactive

Cc1cn[nH]c1
outcome [6]: inactive | Potency [7]: inactive | Potency [8]: inactive

CCc1cncnc1N1CCN(Cc2nc3ccc(C(F)(F)F)cc3[nH]2)CC1
outcome [6]: inactive | Potency [7]: inactive | Potency [8]: inactive | Potency [9]: inactive | Potency [10]: inactive

Oc1cccc(-c2nc(N3CCOCC3)c3oc4ncccc4c3n2)c1
Potency [7]: inactive

Cn1c(=O)c(F)c(Nc2ccc(I)cc2F)c2c(=O)n(C[C@@H](O)CO)cnc21
Potency [7]: inactive | Potency [8]: inactive

Cc1cc([C@@H](C)Nc2ccccc2C(=O)O)c2nc(N3CCOCC3)cc(=O)n2c1
Potency [7]: inactive

O=C(O)CCc1ccc(NCc2cccc(Oc3ccccc3)c2)cc1
outcome [6]: inactive | Potency [7]: inactive | Potency [8]: inactive | Potency [9]: inactive | Potency [10]: 1.68 µM (active)

CC(C)(C)NCC(O)c1ccc(O)c(CO)c1 (centres undefined)
outcome [6]: inactive | Potency [7]: inactive | Potency [8]: inactive

OC(CCN1CCCCC1)(c1ccccc1)C1CC2C=CC1C2 (centres undefined)
outcome [6]: inactive | Potency [7]: inactive | Potency [8]: inactive

Cc1cnc(NC(=O)C2=C(O)c3ccccc3S(=O)(=O)N2C)s1
outcome [6]: inactive | Potency [7]: inactive | Potency [8]: inactive

CC(=O)Oc1ccccc1C(=O)O
outcome [6]: inactive | Potency [7]: inactive | Potency [8]: inactive

CCN(CC)CCCC(C)Nc1ccnc2cc(Cl)ccc12 (centres undefined)
outcome [6]: inactive | Potency [7]: inactive | Potency [8]: inactive | activity change, negative = inhibition [9]: -3.19% [at 11.6 µM] (inactive) | activity change, negative = thiol reactive [10]: -0.305% [at 11.5 µM] (inactive)

CS(=O)(=O)Oc1ccc2c(NC(N)=O)c(C(=O)c3ccc(Cl)cc3Cl)oc2c1
Potency [7]: inactive | Potency [8]: inactive

Nc1nccc(-c2ccc3noc(-c4ccc(Cl)cc4)c3c2)n1
Potency [7]: inactive

O=c1n(CCCN2CCN(c3cccc(Cl)c3)CC2)nc2ccccn12
outcome [6]: inactive | Potency [7]: inactive | Potency [8]: inactive

COc1ccccc1-c1cccc(-c2c(O)c3cc(C#N)c(Cl)cc3[nH]c2=O)c1
Potency [7]: inactive

CCn1c(-c2nonc2N)nc2cnc(Oc3cccc(NC(=O)c4ccc(OCCN5CCOCC5)cc4)c3)cc21
Potency [7]: inactive | Potency [8]: inactive

CC(C)NCC(O)COc1ccc(COCCOC(C)C)cc1 (centres undefined)
outcome [6]: inactive | Potency [7]: inactive | Potency [8]: inactive

CCC(C)N(C)C(=O)c1cc2ccccc2c(-c2ccccc2Cl)n1 (centres undefined)
outcome [6]: inactive | Potency [7]: inactive | Potency [8]: inactive

CS(=O)(=O)c1cccc(CNc2nc(Nc3ccc4c(c3)CCC(=O)N4)ncc2C(F)(F)F)c1
outcome [6]: inactive | Potency [7]: inactive | Potency [8]: inactive | Potency [9]: inactive | Potency [10]: inactive

COc1ccc(-c2c(-c3ccc(O)cc3O)n[nH]c2C)cc1
Potency [7]: inactive

NCCCC(N)(C(=O)O)C(F)F (centres undefined)
outcome [6]: inactive | Potency [7]: inactive | Potency [8]: inactive

Cc1c(CCOc2ccc(C(=O)O)cc2)c2cc(Cl)ccc2n1C(c1ccccc1)c1ccccc1
Potency [7]: inactive

CC(C)(Sc1ccc(CCN(CCCCC2CCCCC2)C(=O)NC2CCCCC2)cc1)C(=O)O
outcome [6]: inactive | Potency [7]: inactive | Potency [8]: inactive and 6.4 µM (active) | Potency [9]: inactive | Potency [10]: inactive

CC(C)c1onc(-c2c(Cl)cccc2Cl)c1COc1ccc(/C=C/c2cccc(C(=O)O)c2)c(Cl)c1
Potency [7]: inactive

CO[C@@H]1[C@H](N(C)C(=O)c2ccccc2)C[C@H]2O[C@]1(C)n1c3ccccc3c3c4c(c5c6ccccc6n2c5c31)C(=O)NC4
Potency [7]: inactive

Cc1cccc(-c2nn(C(=S)Nc3ccccc3)cc2-c2ccnc3ccccc23)n1
Potency [7]: inactive

CCOC(=O)N1CCC(=C2c3ccc(Cl)cc3CCc3cccnc32)CC1
outcome [6]: inactive | Potency [7]: inactive | Potency [8]: inactive

OC[C@H](Cc1ccccc1)Nc1nc(Oc2ccc3c(c2)CCC3)nc2c1ncn2Cc1ccc(-c2ccccc2)cc1
Potency [7]: inactive | Potency [8]: inactive
